Where “and” joins values, the source holds several entries; their conditions need not be identical. Equal values may be shown once. Compounds without any hit were thinned out: in the full panel of roughly 83,000, 20% have a hit.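 Results are percent growth after 48 hours of single-concentration exposure. 100 means growth as in untreated cells, lower positive values show inhibition; negative values down to -100 show cell death.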 A structure can be active in one record and inactive in another. Calls of active or inactive are those of the source. Rule for the calls: active = growth percent below 10; inactive = the rest.
Columns and labels:
Assay in all cases: NCI-60 one-dose screen, 48 h (100 = growth as untreated, 0 = no growth, -100 = all killed)
Conditions in all cases: 10 µM unless noted
SR leukemia = system: SR leukemia
RPMI-8226 leukemia = system: RPMI-8226 leukemia
OVCAR-8 ovarian = system: OVCAR-8 ovarian
OVCAR-4 ovarian = system: OVCAR-4 ovarian
SK-OV-3 ovarian = system: SK-OV-3 ovarian
IGROV1 ovarian = system: IGROV1 ovarian
OVCAR-3 ovarian = system: OVCAR-3 ovarian
HS 578T breast = system: HS 578T breast
NCI/ADR-RES ovarian = system: NCI/ADR-RES ovarian
T-47D breast = system: T-47D breast
BT-549 breast = system: BT-549 breast
MDA-MB-435 melanoma = system: MDA-MB-435 melanoma
SW-620 colon = system: SW-620 colon
MCF7 breast = system: MCF7 breast
HCT-116 colon = system: HCT-116 colon
HCC-2998 colon = system: HCC-2998 colon
KM12 colon = system: KM12 colon
OVCAR-5 ovarian = system: OVCAR-5 ovarian

Measured: growth

COc1ccc2c(=O)cc(-c3ccccc3)[nH]c2c1
14.1% (inactive) and 8% (active): KM12 colon
inactive: OVCAR-4 ovarian 53.1% and 36.7% | IGROV1 ovarian 33.2% | HS 578T breast 31.5% and 58.9% | T-47D breast 50.7% and 57.1% | BT-549 breast 48.6% and 45.1% | SW-620 colon 23.1% and 33.3% | MCF7 breast 18.2% and 14.8%
5.46% (active) and 23.9% (inactive): SK-OV-3 ovarian
21.8% (inactive) and 2.02% (active): RPMI-8226 leukemia
17.5% (inactive) and 8.21% (active): OVCAR-8 ovarian
17.4% (inactive) and 2.14% (active): HCC-2998 colon
16.7% (inactive) and 8.27% (active): HCT-116 colon
active: SR leukemia 4.49% | OVCAR-3 ovarian -47.7% and -45.4% | NCI/ADR-RES ovarian -12.9% | MDA-MB-435 melanoma -46.6% and -12%

Cc1n[nH]c(=O)n(/N=C\c2c[nH]c3ccccc23)c1=O
inactive: SR leukemia 108% | RPMI-8226 leukemia 105% | OVCAR-8 ovarian 102% | OVCAR-4 ovarian 96.9% | SK-OV-3 ovarian 97.2% | IGROV1 ovarian 102% | OVCAR-3 ovarian 107% | HS 578T breast 108% | NCI/ADR-RES ovarian 106% | T-47D breast 102% | BT-549 breast 117% | MDA-MB-435 melanoma 107% | SW-620 colon 106% | MCF7 breast 91.1% | HCT-116 colon 113% | KM12 colon 105%

Cc1nn(-c2ccccc2)nc1C(=O)Nc1ccccc1C(=O)NCC1CC1
inactive: SR leukemia 54.5% | RPMI-8226 leukemia 92.9% and 92% | OVCAR-5 ovarian 99.6% and 86.8% | OVCAR-4 ovarian 106% and 40.5% | SK-OV-3 ovarian 99% and 91% | IGROV1 ovarian 108% and 33.7% | OVCAR-3 ovarian 133% and 54.2% | HS 578T breast 127% and 24.2% | NCI/ADR-RES ovarian 89.6% and 41.4% | T-47D breast 76.8% and 28.7% | BT-549 breast 123% and 84.8% | MDA-MB-435 melanoma 102% and 85.9% | SW-620 colon 104% and 68.7% | MCF7 breast 81.1% and 56.5% | HCC-2998 colon 102% and 116% | KM12 colon 117% and 93.9%
63.9% (inactive) and -13.4% (active): HCT-116 colon

Cn1c(SSc2ccc(-c3cccnc3)n2C)ccc1-c1cccnc1
inactive: SR leukemia 86.8% and 58.3% | RPMI-8226 leukemia 96.5% and 92.1% | OVCAR-5 ovarian 141% and 115% | OVCAR-4 ovarian 80.3% and 101% | SK-OV-3 ovarian 131% and 120% | IGROV1 ovarian 103% and 88.1% | OVCAR-3 ovarian 98.9% and 102% | HS 578T breast 104% | NCI/ADR-RES ovarian 103% and 101% | T-47D breast 83.3% and 121% | BT-549 breast 107% and 105% | MDA-MB-435 melanoma 92.8% and 82% | SW-620 colon 62.8% and 11.1% | MCF7 breast 76.4% and 117% | HCT-116 colon 82.3% and 99.2% | HCC-2998 colon 112% and 102% | KM12 colon 98.5% and 95.5%

ClC/C=C/CSc1ncnc2nc[nH]c12
inactive: SR leukemia 74.4% | RPMI-8226 leukemia 98.7% | OVCAR-8 ovarian 106% | OVCAR-4 ovarian 108% and 99% | SK-OV-3 ovarian 95% and 107% | IGROV1 ovarian 113% and 101% | OVCAR-3 ovarian 119% and 114% | HS 578T breast 105% and 119% | NCI/ADR-RES ovarian 106% and 108% | T-47D breast 98% and 99.5% | BT-549 breast 102% and 158% | MDA-MB-435 melanoma 108% and 103% | SW-620 colon 98.8% and 110% | MCF7 breast 99.8% and 93.7% | HCT-116 colon 105% | HCC-2998 colon 106% and 108% | KM12 colon 113% and 105%

CCN(CC)CCNc1ccc(C)c2sc3ccccc3c(=O)c12 (tested in a mixture with another compound)
active: IGROV1 ovarian -29.6% and 3.62%
10.1% (inactive) and -9.01% (active): RPMI-8226 leukemia
inactive: OVCAR-8 ovarian 23.7% and 32.3% | OVCAR-4 ovarian 40.7% and 53.3% | OVCAR-3 ovarian 58.9% and 62.8% | HS 578T breast 122% and 81.6% | NCI/ADR-RES ovarian 43.1% and 43% | T-47D breast 41% and 31.5% | BT-549 breast 46.4% and 79.4% | MDA-MB-435 melanoma 23.9% and 28.2% | SW-620 colon 24% and 20.5% | HCT-116 colon 19.4% and 19.9% | HCC-2998 colon 24.6% and 20.5%
8.47% (active) and 20% (inactive): SR leukemia
12.2% (inactive) and 5.61% (active): MCF7 breast

COc1ccccc1/C=N\N=C(N/N=C/c1ccccc1OC)N/N=C/c1ccccc1OC
23.8% (inactive) and 6.76% (active): MCF7 breast
inactive: SR leukemia 19.9% and 19.6% | OVCAR-8 ovarian 69% and 23.3% | OVCAR-4 ovarian 29.2% | SK-OV-3 ovarian 73.7% and 49.8% | HS 578T breast 99.5% and 33.8% | NCI/ADR-RES ovarian 45.4% and 19.1% | T-47D breast 61.9% and 27% | BT-549 breast 80.8% and 39.1% | MDA-MB-435 melanoma 61.9% and 30.2% | SW-620 colon 60.8% and 20.1% | HCT-116 colon 39.5% and 14% | KM12 colon 43.1% and 15.6%
26.7% (inactive) and -8.79% (active): RPMI-8226 leukemia
-6.91% (active) and 19.3% (inactive): OVCAR-3 ovarian

CC12CCC(CC1)C(C)(C)O2
inactive: SR leukemia 88.8% | RPMI-8226 leukemia 103% | OVCAR-8 ovarian 111% | OVCAR-4 ovarian 113% | SK-OV-3 ovarian 104% | IGROV1 ovarian 103% | OVCAR-3 ovarian 121% | HS 578T breast 102% | NCI/ADR-RES ovarian 108% | T-47D breast 97.9% | BT-549 breast 98.9% | MDA-MB-435 melanoma 100% | SW-620 colon 104% | MCF7 breast 98.7% | HCT-116 colon 112% | HCC-2998 colon 107% | KM12 colon 109%

O=C(Nc1cccc(Cl)c1)c1cc2ccccc2cc1O
18.9% (inactive) and 6.81% (active): HCT-116 colon
23.4% (inactive) and 3.87% (active): SR leukemia
inactive: OVCAR-4 ovarian 29.7% and 10.1% | IGROV1 ovarian 22.6% and 24.2% | OVCAR-3 ovarian 18.5% and 14.7% | HS 578T breast 17.5% and 21.8% | MDA-MB-435 melanoma 28.8% and 13.9% | SW-620 colon 13.1% and 13.9% | MCF7 breast 35.5% and 16.9% | HCC-2998 colon 27.4% | KM12 colon 15.4% and 11.8%
15.5% (inactive) and 2.04% (active): T-47D breast
11.2% (inactive) and 8.75% (active): OVCAR-8 ovarian
active: RPMI-8226 leukemia -19.4% and -4.12% | SK-OV-3 ovarian -11.7% | NCI/ADR-RES ovarian 4.12% and 9.44% | BT-549 breast 6.65% and 0.941%

COc1ccc(NC(=S)Nc2ccccn2)cc1
inactive: SR leukemia 90.5% | RPMI-8226 leukemia 93% | OVCAR-8 ovarian 96.5% | OVCAR-4 ovarian 110% | SK-OV-3 ovarian 98% | IGROV1 ovarian 106% | OVCAR-3 ovarian 97% | HS 578T breast 101% | T-47D breast 101% | BT-549 breast 105% | MDA-MB-435 melanoma 98.7% | SW-620 colon 102% | MCF7 breast 95.1% | HCT-116 colon 95.4% | HCC-2998 colon 101% | KM12 colon 91%

From PubChem BioAssay (NCI)
